Mtb MenB inh – Mtb MenB enzyme inhibition. inhibition, % (no concentration beside the values). 100,000 tested, 0.43% active. MenB enzyme assay, absorbance read-out. AID 540299; in the data active = inhibition above about 21%, passing the limit was not always enough
Polio RdRp inh – poliovirus RNA polymerase inhibition; P03300; poliovirus polymerase elongation, fluorescence polarization; stronger effect = lower value; % elongation, % (compound at 16.7 µg/mL); 150,000 tested, 0.66% active; AID 588519; in the data active = % elongation below about 90%
Target sequence (P03300 1749-2209 limits assumed): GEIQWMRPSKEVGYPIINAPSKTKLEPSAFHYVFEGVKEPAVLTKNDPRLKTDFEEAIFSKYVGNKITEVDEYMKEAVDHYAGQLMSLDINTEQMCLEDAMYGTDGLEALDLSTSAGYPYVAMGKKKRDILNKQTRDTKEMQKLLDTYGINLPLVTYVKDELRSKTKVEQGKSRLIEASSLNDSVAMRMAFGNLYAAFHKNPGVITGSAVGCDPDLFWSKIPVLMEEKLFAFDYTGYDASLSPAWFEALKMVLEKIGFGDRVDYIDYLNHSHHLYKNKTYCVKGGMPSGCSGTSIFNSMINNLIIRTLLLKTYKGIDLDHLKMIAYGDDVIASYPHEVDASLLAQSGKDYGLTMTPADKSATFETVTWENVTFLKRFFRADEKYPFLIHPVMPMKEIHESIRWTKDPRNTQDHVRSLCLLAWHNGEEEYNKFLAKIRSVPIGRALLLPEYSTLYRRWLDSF
AID504770 – growth inhibitors of E. coli YBA685 in a screen for V. cholerae RctB (chromosome II replication) inhibitors; 130,000 tested, 0.27% active; AID 504770; E. coli YBA685 rctB-dependent plasmid, OD600 growth, 3 h; stronger effect = lower value; z-score (no concentration beside the values); in the data active = z-score below about -2, passing the limit was not always enough
MbtI inh – blocks the Mycobacterium tuberculosis siderophore enzyme MbtI | 100,000 tested, 0.89% active | inhibition, % (no concentration beside the values) | P9WFX0 | purified MbtI enzyme, fluorescence intensity read-out; in the data active = inhibition mostly above about 56%, no sharp cut-off; inactive = mostly below about 77%
Each line names hits and unclear results; the compound was inactive in the other large screens; ! = not active in a repeat. In the library only some 1.4% were active in any assay of this set; here they are far more common.

c1ccc(N2CN3CN2CN3c2ccccc2)cc1	none
N#Cc1c2c(c(-c3ccccc3)[nH]c1=S)CCCC2	MbtI inh 51
O=C1C=CC(=O)C(Nc2ccccc2)=C1	MbtI inh 98.7 (no result: Mtb MenB inh)
OCC(O)C(O)C(O)C(O)c1nc2ccccc2[nH]1 (stereo unspecified)	Polio RdRp inh 62
Cc1cc(C(C)(C)CC(C)(C)C)ccc1OCCOCC[N+](C)(C)Cc1ccccc1	Polio RdRp inh 94.0!
Cc1ccc(Cc2nnc(C(=O)NCC3CCCO3)o2)cc1 (stereo unspecified)	none
CCN(CC(=O)Nc1ccccc1OC)CC(=O)NC1CCCc2ccccc21 (stereo unspecified)	none
Cc1nc2sccn2c1-c1nc(-c2ccc(Br)o2)c(C(=O)c2ccc3c(c2)OCCO3)s1	MbtI inh 98
Cc1cc2nc3ccc(=[N+](C)C)cc-3sc2cc1N	Polio RdRp inh 2.0 (no result: MbtI inh)
O=C(Cn1[nH]c(=O)c2ccccc2c1=O)N1CCSC1=NCc1ccccc1	Polio RdRp inh 90
S=C(c1ccc(-c2ccccc2)o1)N1CCN(c2ccccc2)CC1	Polio RdRp inh 68, MbtI inh 92
Nn1c(-c2ccco2)n[nH]c1=S	none
COc1cccc(C(C(F)(F)F)P(C)(=O)O)c1 (stereo unspecified)	none
CC(NCCC(=O)O)c1ccccc1 (stereo unspecified)	Mtb MenB inh 34
O=S(=O)(NNc1nccc(-c2cccnc2)n1)c1cccc(C(F)(F)F)c1	MbtI inh 55
O=C(Cn1c(CCCO)nc2ccccc21)N1CCc2ccccc21	MbtI inh 96.3
CC(C)c1ccc(C=C2C(=O)NC(=O)NC2=O)cc1	Polio RdRp inh 77
Oc1ccc(C(=S)N2CCN(Cc3ccccc3)CC2)cc1	MbtI inh 94
Cc1cc(C)n(-c2nc3cc(Cl)ccc3nc2NCc2ccc(F)cc2)n1	none
CCC1(C)Oc2ccc(NC(=O)c3cc(F)c(F)cc3Cl)cc2O1 (stereo unspecified)	none (no result: MbtI inh)
Cc1ccc(N=NN(C)C)cc1	AID504770 -6.65 (no result: Mtb MenB inh, Polio RdRp inh, MbtI inh)
Cn1ccnc1P(=S)(c1nccn1C)N1CCOCC1	Polio RdRp inh 80.0, MbtI inh 87.4
O=C(NCCc1ccccc1)[C@@H](c1ccccc1)N1Cc2ccccc2C1=O	none
Cc1[nH]n(-c2nc3ccccc3s2)c(=O)c1C1OC(=O)c2ccccc21 (stereo unspecified)	MbtI inh 95
COc1cc(Br)c(CSc2n[nH]c(=O)n2C2CC2)cc1OC	none
O=C1CS/C(=N\c2nccs2)N1	AID504770 -2.85
CCOC(=O)c1ccc(N=Cc2ccc(CC)cc2)cc1	none (no result: MbtI inh)
CN(C)c1ccc(NC(=S)c2ccccn2)cc1	MbtI inh 68.5
Cc1ccc(-c2nc(SCC(=O)c3ccc(Cl)cc3)n[nH]2)cc1	none (no result: Mtb MenB inh, Polio RdRp inh, MbtI inh)
COc1ccccc1N1CCN(C(=O)c2ccc[nH]c2=S)CC1	MbtI inh 81
CC1=C/C(=N\Nc2nncc3ccccc23)CC1	none
COC(=O)c1ccc(NC(C)=O)c(C(=O)OC)c1	none (no result: Mtb MenB inh, Polio RdRp inh, MbtI inh)
CCO/C=C(\C#N)c1nc(-c2ccccc2)cs1	none
N#C/C(=C\c1ccc(O)c(O)c1)C(N)=S	MbtI inh 71.5 (no result: AID504770)
CC(C)CN(Cc1nnc(-c2ccccc2)o1)CC(C)C	none
CCn1c(=S)[nH]c2ccccc21	none
O=C(NC1CCCCC1)Sc1ccc(Cl)cc1	MbtI inh 76
COc1ccc(/C=C(\C#N)C(N)=S)cc1	none
COc1ccc(CCNC(=O)C2=NNC(=O)CC2)cc1	none
CCCCNC(=O)c1cnn2c(C(F)F)cc(-c3ccccc3)nc12	none
O=c1cc(CSc2nnc(COc3ccccc3Cl)n2C2CC2)nc2sccn12	none (no result: Polio RdRp inh)
O=C(c1ccc(F)cc1)N1CCc2ccccc2C1	Polio RdRp inh 85 (no result: MbtI inh)
O=C(O)CCC(=O)N1N=C(c2ccccc2)CC1c1ccc2nccnc2c1 (stereo unspecified)	Mtb MenB inh 50
O=C(Cn1nnc2ccccc21)N/N=C1\CC(c2ccccc2)Oc2ccccc21 (stereo unspecified)	none
CC(=C1C(=O)c2ccccc2C1=O)N1CCc2ccccc2C1	Polio RdRp inh 89.0
O=c1c(Br)c(NCCCO)cnn1-c1ccccc1	none
CS(=O)(=O)c1ccc2nc(NC(=O)c3ccc4nc[nH]c4c3)sc2c1	none
CN1C(=O)NC(=O)/C(=C\C=C\c2ccco2)C1=O	none
CCC(c1nnc(SCC(=O)NCCc2ccc(Cl)cc2Cl)o1)N(C)C (stereo unspecified)	MbtI inh 78.6
CCc1cccc2c1=NC(=O)C=2c1c(C)[nH]n(-c2ccccc2)c1=O	MbtI inh 85

Screening results as filed in PubChem BioAssay.
